Experimental data: PubChem BioAssay (NCATS)
Several values for one entry are separate records, joined by “and”; a condition that tells them apart may be missing. Equal values may be shown once. Results filed as inconclusive are left out. Where a call stands in place of a potency, no number is given. A structure can be active in one record and inactive in another. Activity calls are given as the source filed them. Calls come from the whole dose curve; as a rule, active = well fitted curve in the direction sought with a large enough effect; inconclusive = small, poorly fitted or top-dose-only effect, or another doubt; inactive = no such curve, though single readings can be large; an effect the other way counts as inactive or inconclusive.

Tests used:
[1] = biological target: Phospholipid hydroperoxide glutathione peroxidase GPX4 (Homo sapiens) (UniProt P36969); assay: Primary qHTS Assay for Inhibitors of Recombinant Selenoprotein Glutathione Peroxidase 4 (GPX4) (AID 1845192); note: nearly all actives have a fitted effect of over 65% in size; note: potency is the fitted concentration of half-maximal effect
Summary of the method: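 GR-coupled readout: 100 nM GR, 1 mM GSH, 0.5 mM NADPH; NADPH fluorescence (ex 340/em 450 nm) read at t=0 and after 15 min RT. GPX4 200 nM, preincubated 30 min with compound; substrate 0.5 mM CHP.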

[2] = Quantitative High-Throughput drug screen in 47 multiple myeloma cell lines against the NCATS MIPE library collection: FR4_PLB cell viability assay (AID 1918924; note: nearly all actives have a fitted effect of over 35% in size; note: potency is the fitted concentration of half-maximal effect)
Summary of the method: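 CellTiter-Glo luminescence (ATP) after 48 h compound exposure, 37C/5% CO2; 500 cells/well; MIPE 4.0 approved/investigational drugs pinned in; DMSO = 100%, media only = 0% viability.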

[3] = Quantitative High-Throughput drug screen in 47 multiple myeloma cell lines against the NCATS MIPE library collection: Delta47_JCRB cell viability assay (AID 1918925; note: nearly all actives have a fitted effect of over 45% in size; note: potency is the fitted concentration of half-maximal effect)
Summary of the method: (§1)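 Myeloma cells (500 per well) were exposed to MIPE 4.0 compounds by pin transfer and incubated 48 hours at 37C, 5% CO2. Viability was read as ATP by CellTiter-Glo luminescence, normalised to DMSO (100%) and media-only (0%) wells.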

[4] = Quantitative High-Throughput drug screen in 47 multiple myeloma cell lines against the NCATS MIPE library collection: EJM_DSMZ cell viability assay (AID 1918926; note: nearly all actives have a fitted effect of over 30% in size; note: potency is the fitted concentration of half-maximal effect)
Summary of the method: as §1

[5] = Quantitative High-Throughput drug screen in 47 multiple myeloma cell lines against the NCATS MIPE library collection: AMO1_DSMZ cell viability assay (AID 1918927; note: nearly all actives have a fitted effect of over 30% in size; note: potency is the fitted concentration of half-maximal effect)
Summary of the method: as §1

[6] = Quantitative High-Throughput drug screen in 47 multiple myeloma cell lines against the NCATS MIPE library collection: ARP1_JJKsccF8 cell viability assay (AID 1918928; note: nearly all actives have a fitted effect of over 40% in size; note: potency is the fitted concentration of half-maximal effect)
Summary of the method: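 Myeloma cells, 500 per well, were exposed to MIPE 4.0 drugs by pin transfer for 48 h at 37 °C, 5% CO2. Viability was read as ATP luminescence with CellTiter-Glo, normalised to DMSO-only (100%) and medium-only (0%) wells.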

[7] = biological target: Luciferin 4-monooxygenase (Photinus pyralis) (UniProt P08659); assay: Primary firefly luciferase (FLuc) qHTS assay for identification of artifact compounds. (AID 1845220); note: nearly all actives have a fitted effect of over 60% in size; note: potency is the fitted concentration of half-maximal effect
Summary of the method: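 In this counter-screen for luciferase artifacts, test compounds met substrate (10 uM each luciferin and ATP) before 10 nM enzyme started the reaction. Light output was measured 5 min later.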

[8] = Primary fluorescence-based thiol-reactive (MSTI) qHTS assay for identification of artifact compounds. (AID 1845221); note: nearly all actives have a fitted effect of over 65% in size; note: potency is the fitted concentration of half-maximal effect
Summary of the method: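 MSTI probe at 4 uM final in 2% DMSO/PBS pH 7.4; compounds, 1 h at room temperature in dark. Fluorescence Ex/Em 525/598 nm, normalised to Acetyl-MSTI and MSTI, fitted to 4-parameter Hill.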

[9] = tested on: Nanoluciferase (engineered Oplophorus gracilirostris luciferase); assay: Primary Nanoluciferase (NLuc) qHTS assay for identification of artifact compounds. (AID 1845222);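 note: NLuc secreted into diluted conditioned medium of S16 cells; series mostly up to about 54 µM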
Summary of the method: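 Using secreted nanoluciferase in S16 culture medium (0.22 um filtered, 1:55 dilution), compounds were preincubated 15 min at RT. Signal was generated with Nano-Glo reagent (1:100) over 5 min.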

[10] = Primary redox qHTS assay for identification of artifact compounds. (AID 1845223)
Summary of the method: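 Amplex Red (25 uM) and HRP (250 mU/mL) in HBSS, with compounds for 15 min, then 250 uM DTT for 30 min, room temperature, dark. Fluorescence 525/598 nm read; normalized to DMSO and 10 uM DA3003; Hill fit.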

Chain of Phospholipid hydroperoxide glutathione peroxidase GPX4 (Homo sapiens) (P36969 whole entry, looked up): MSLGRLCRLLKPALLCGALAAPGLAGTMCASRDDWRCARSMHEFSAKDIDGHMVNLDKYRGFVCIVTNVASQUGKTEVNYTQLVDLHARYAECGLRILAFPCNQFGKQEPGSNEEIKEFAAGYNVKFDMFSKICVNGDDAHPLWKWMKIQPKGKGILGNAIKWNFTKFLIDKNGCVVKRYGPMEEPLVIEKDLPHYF

SMILES	Potency [1]	Potency [2]	Potency [3]	Potency [4]	Potency [5]	Potency [6]	Potency [7]	Potency [8]	outcome [9]	outcome [10]
O=C1CCc2ccc(OCCCCN3CCN(c4cccc(Cl)c4Cl)CC3)cc2N1	inactive	inactive	23.5 µM (active)	inactive	inactive	23.5 µM (active)				
CCC(C)(Oc1ccc(C2(c3ccc(OC(C)(CC)C(=O)O)cc3)CCCCC2)cc1)C(=O)O (centres undefined)	inactive	inactive		inactive			inactive	inactive	inactive	
Nc1ccn([C@@H]2O[C@H](CO)[C@@H](O)C2O)c(=O)n1 (some centres undefined)	inactive	inactive	inactive	inactive						
C=C(c1ccc(C(=O)O)cc1)c1cc2c(cc1C)C(C)(C)CCC2(C)C	6.31 µM (active) and inactive and 8.06 µM (active)			inactive		inactive	inactive		inactive	inactive
COc1ccc(C2(C#N)CCC(C(=O)O)CC2)cc1OC1CCCC1 (centres undefined)	inactive	inactive		inactive	inactive	inactive	inactive	inactive	inactive	inactive
COc1c(O)cc2c(c1O)[C@@H]1O[C@H](CO)[C@@H](O)[C@H](O)[C@H]1OC2=O	inactive	inactive		inactive	inactive		inactive	11.7 µM (active)	inactive	inactive
COc1cc2c(cc1OC)C1CC(=O)C(CC(C)C)CN1CC2 (centres undefined)	inactive	inactive	inactive	inactive						
OC(CN1CCN(c2cccc(Cl)c2)CC1)C(c1ccccc1)c1ccccc1 (centres undefined)	inactive	inactive		inactive			inactive	inactive	inactive	inactive
CC(=O)O[C@H]1C(=O)[C@@]2(C)C([C@H](OC(=O)c3ccccc3)[C@]3(O)C[C@H](OC(=O)[C@H](O)[C@@H](NC(=O)c4ccccc4)c4ccccc4)C(C)=C1C3(C)C)[C@]1(OC(C)=O)CO[C@@H]1C[C@@H]2O (some centres undefined)	inactive	inactive		inactive		inactive	inactive	inactive	inactive	inactive
O=C(O)c1cccnc1Nc1cccc(C(F)(F)F)c1	inactive	inactive	inactive	inactive	inactive	inactive				
CCC1=C(C)CN(C(=O)NCCc2ccc(S(=O)(=O)NC(=O)NC3CCC(C)CC3)cc2)C1=O (centres undefined)	inactive	inactive		inactive		inactive	inactive	inactive	inactive	inactive
CCCS(=O)c1ccc2nc(NC(=O)OC)[nH]c2c1 (centres undefined)	inactive	11.8 µM (active)		inactive		23.5 µM (active)	inactive	inactive	inactive	inactive
Cc1ccc(Nc2nccc(N(C)c3ccc4c(C)n(C)nc4c3)n2)cc1S(N)(=O)=O	inactive	20.9 µM (active)	16.6 µM (active)	14.8 µM (active)	10.5 µM (active)		inactive	inactive	inactive	inactive
CC(C)c1nc(CN(C)C(=O)N[C@H](C(=O)N[C@@H](Cc2ccccc2)C[C@H](O)[C@H](Cc2ccccc2)NC(=O)OCc2cncs2)C(C)C)cs1	inactive	11.8 µM (active)		inactive			inactive	inactive	inactive	
N[C@@H](Cc1cc(I)c(Oc2cc(I)c(O)c(I)c2)c(I)c1)C(=O)O	inactive	inactive		inactive	inactive	inactive	inactive	0.736 µM (active)	inactive	inactive
Clc1ccc(C(Cn2ccnc2)OCc2c(Cl)cccc2Cl)c(Cl)c1 (centres undefined)	inactive				20.9 µM (active)	23.5 µM (active)	inactive	inactive	inactive	inactive
CC(=O)Nc1ccc(O)cc1	inactive									
CN(C)CCCC1(c2ccc(F)cc2)OCc2cc(C#N)ccc21 (centres undefined)	inactive	inactive				inactive	inactive	inactive	inactive	inactive
O=C(NOCC1CC1)c1ccc(F)c(F)c1Nc1ccc(I)cc1Cl	inactive	23.5 µM (active)			6.62 µM (active)		inactive	inactive	inactive	inactive
O=c1ccc2ccc(O)c(O)c2o1	inactive	inactive	6.62 µM (active)							
O=Nc1c(-c2c(O)[nH]c3cc(Br)ccc23)[nH]c2ccccc12	inactive	inactive	5.9 µM (active)	14.8 µM (active)	1.05 µM (active)	14.8 µM (active)				
Cc1cc2c(s1)Nc1ccccc1N=C2N1CCN(C)CC1	inactive	inactive	inactive	inactive		inactive	inactive		inactive	inactive
COc1ccccc1N1CCN(CCN(C(=O)C2CCCCC2)c2ccccn2)CC1	inactive	inactive		inactive	2.96 µM (active)	inactive	inactive	inactive	inactive	
Cc1ccc(NC(=O)c2ccc(CN3CCN(C)CC3)cc2)cc1Nc1nccc(-c2cccnc2)n1	inactive						19 µM (active)	inactive	inactive	inactive
COc1cc(Nc2c(C#N)cnc3cc(OCCCN4CCN(C)CC4)c(OC)cc23)c(Cl)cc1Cl	inactive	23.5 µM (active)		23.5 µM (active)		18.7 µM (active)	inactive	inactive	inactive	inactive
